Results on 16 molecules are retold here after PubChem BioAssay.

The other results are listed elsewhere or left out. The source made the active and inactive calls. Unless noted, no rule for the calls is given here. Bounds are passed on as bounds.

Assay [1] is described as follows: apoptosome-driven caspase-3 activation blockers – biochemical, fluorescence, DEVD-Rh110, 20 µM, confirmation (AID 504614;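 active = mean inhibition of at least 40% at 20 µM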;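 also: plate controls were DMSO wells for no effect and DEVD-CHO caspase inhibitor control wells for full effect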). The following applies: reconstituted apoptosome, caspase-3 DEVD-Rh110 fluorescence; at 20 µM; stronger effect = higher value.
Assay [2] is described as follows: detection-step artefacts after completed caspase reaction – biochemical, fluorescence, Rh110, 20 µM, artefact control for Apaf-1 inhibitor project, confirmation (AID 504615;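 active = signal rise of 40% or more at 20 µM, treated as a fluorescence artifact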). The following applies: quenched caspase reaction, at 20 µM, stronger effect = higher value.
A short description of assay [3]: fluorescence interference of Apaf-1 inhibitor hits, dose response, artefact control for Apaf-1 inhibitor project (AID 588538). The following applies: fluorescence interference counterscreen, Apaf-1 assay format. Background: The purpose of a counterscreen is to sort out artefacts and off-target activity.
A short description of assay [4]: Brca1-Bard1 BiLC signal decrease – luminescence, single concentration, counter-screen for Mdm2/MdmX interaction inhibitor project, confirmation (AID 504668). The conditions noted are these: Brca1/Bard1 bimolecular luciferase complementation counterscreen, at 8 µM, stronger effect = higher value.
The target of assay [5] is Sentrin-specific protease 8 (Homo sapiens) (UniProt Q96LD8). The assay is described as follows: human SENP8 peptidase blockers, hit retest – biochemical, luminescence, single concentration, confirmation (AID 488912;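 active = mean inhibition across replicates above about 50%, limit read from the data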). The following applies: Recombinant SENP8, Z-RLRGG-aminoluciferin luminescence, 60 min; at 12.5 µM; stronger effect = higher value.
The target in assay [6] is Sentrin-specific protease 6 (Homo sapiens) (UniProt Q9GZR1). The assay is described as follows: inhibition of human SENP6 catalytic domain – biochemical, luminescence, single concentration, confirmation (AID 488915;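 active = mean inhibition above about 50% in the one-dose retest, limit read from the data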). The following applies: recombinant SENP6, Z-RLRGG-aminoluciferin luminescence; at 12.5 µM; stronger effect = higher value.
Assay [7] deals with Sentrin-specific protease 7 (Homo sapiens) (UniProt Q9BQF6). The assay is described as follows: human SENP7 peptidase blockers, hit retest – biochemical, luminescence, single concentration, confirmation (AID 488917;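 active = mean inhibition above about 50% in the one-dose retest, limit read from the data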). The conditions noted are these: recombinant SENP7, Z-RLRGG-aminoluciferin luminescence, 40 min; at 12.5 µM; stronger effect = higher value.
Assay [8] has as its target Caspase-3 (Homo sapiens) (UniProt P42574). In words: human caspase-3 activity blockade, out-of-family – biochemical, single concentration, selectivity assay for SENP inhibitor project, confirmation (AID 488918;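 active = mean inhibition above about 50%, limit read from the data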;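 also: plate controls were enzyme with DMSO for no effect and wells without caspase-3 for full effect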). The conditions noted are these: purified caspase-3, Z-DEVD-aminoluciferin luminescence, 60 min; at 12.5 µM; stronger effect = higher value.
Assay [9] is described as follows: Ultra-Glo luciferase signal interference – biochemical, single concentration, SENP8 reaction pre-completed, artefact control for SENP inhibitor project, confirmation (AID 488919;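 active = mean inhibition above about 50% when retested at one dose, limit read from the data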;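 also: plate controls were DMSO wells with completed reaction for no effect and substrate without enzyme for full effect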). The conditions noted are these: Pre-incubated SENP8/Z-RLRGG-aminoluciferin, luciferase luminescence interference; at 12.5 µM; stronger effect = higher value.
Assay [10] is described as follows: PPC-1 cell viability loss – ATP content luminescence, cytotoxicity control for TRAIL apoptosis potentiator project, confirmation (AID 1447;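 active = reconfirmed compounds whose average cytotoxicity reaches 50% or more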;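 also: 0% = DMSO-treated cells and 100% = wells holding medium but no cells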). The conditions noted are these: PPC-1 viability, ATPlite luminescence, overnight; at 5 µM; stronger effect = higher value. Background: ATP-based viability assays read luminescence as a measure of living cells.
For assay [11], the target named is Tumor necrosis factor receptor superfamily member 10B (Homo sapiens) (UniProt O14763). In words: viability loss of caspase-8 NB7 cells with TRAIL – with/without TRAIL, luminescence panel, confirmation (AID 651596; in the data active = activity above about 50%). The conditions noted are these: NB7 neuroblastoma + caspase-8, TRAIL sensitization, NB7 Caspase-8, with TRAIL, mean of runs, at 10 µM, stronger effect = higher value.

Assay in assay [12]: as above
The conditions noted are these: NB7 neuroblastoma + caspase-8, without TRAIL, NB7 Caspase-8, without TRAIL, mean of runs, at 10 µM.

The nature of assay [13]: lowers stimulated NF-kB luciferase signal in Jurkat – cell-based, luminescence, single concentration, T-cell NF-kB inhibitor project, confirmation (AID 435020;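 active = inhibition reaching about 45% at 4 µM in either replicate, limit read from the data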;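 also: plate controls were PMA/ionomycin stimulated DMSO wells for no effect and unstimulated DMSO wells for full effect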). The conditions noted are these: PMA/ionomycin-induced, 16 h, at 4 µM, stronger effect = higher value.
The target of assay [14] is Protein Mdm4 (Homo sapiens) + E3 ubiquitin-protein ligase Mdm2 (Homo sapiens) (UniProt O15151+Q00987). The assay is described as follows: human Mdm2/MdmX binding disruption – cell-based, luminescence, single concentration, set 2, confirmation (AID 504601;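 active = mean inhibition of the luminescence signal across two replicates at or above 26 percent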). The conditions noted are these: SaOS-2 split-luciferase Mdm2/MdmX complementation, at 8 µM, stronger effect = higher value.
Assay [15] can be described thus: NF-kB reporter suppression in CF airway cells – cell-based, GFP fluorescence, single concentration, confirmation (AID 602472; in the data active = inhibition above about 40%;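 also: stimulus PAF is a Pseudomonas aeruginosa filtrate and not platelet activating factor; plate controls were DMSO wells with stimulus for no effect and unstimulated DMSO wells for full effect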). The following applies: KKLEB CF airway cells, PAF-induced NF-kB-GFP fluorescence, overnight; at 5 µM; stronger effect = higher value.
Assay [16] has as its target PEG-3 (UniProt Q6IN02). The assay is described as follows: inhibition of PEG-3 promoter-driven reporter – cell-based, HeLa, luciferase, CREF/GAPDH counter-screen panel, dose response (AID 624167). The conditions noted are these: HeLa PEG-Prom luciferase reporter, overnight, CREF/GAPDH counter-screens; run 1, dose range 1, at 100 µM (top of the series).
Assay [17] concerns the target PEG-3 (UniProt Q6IN02). The assay is described as above. The conditions noted are these: HeLa PEG-Prom luciferase reporter, overnight, CREF/GAPDH counter-screens; run 2, dose range 1, at 100 µM (top of the series).
For assay [18], the system named is Rat fibroblasts (CREF). The description is as above. The following applies: CREF/GAPDH counter-screens; run 1, dose range 1, at 100 µM (top of the series).
Assay [19] has as its system Rat fibroblasts (CREF). The assay is described as above. The conditions noted are these: CREF/GAPDH counter-screens; run 2, dose range 1, at 100 µM (top of the series).

Chain of PEG-3 (Q6IN02 whole entry, looked up): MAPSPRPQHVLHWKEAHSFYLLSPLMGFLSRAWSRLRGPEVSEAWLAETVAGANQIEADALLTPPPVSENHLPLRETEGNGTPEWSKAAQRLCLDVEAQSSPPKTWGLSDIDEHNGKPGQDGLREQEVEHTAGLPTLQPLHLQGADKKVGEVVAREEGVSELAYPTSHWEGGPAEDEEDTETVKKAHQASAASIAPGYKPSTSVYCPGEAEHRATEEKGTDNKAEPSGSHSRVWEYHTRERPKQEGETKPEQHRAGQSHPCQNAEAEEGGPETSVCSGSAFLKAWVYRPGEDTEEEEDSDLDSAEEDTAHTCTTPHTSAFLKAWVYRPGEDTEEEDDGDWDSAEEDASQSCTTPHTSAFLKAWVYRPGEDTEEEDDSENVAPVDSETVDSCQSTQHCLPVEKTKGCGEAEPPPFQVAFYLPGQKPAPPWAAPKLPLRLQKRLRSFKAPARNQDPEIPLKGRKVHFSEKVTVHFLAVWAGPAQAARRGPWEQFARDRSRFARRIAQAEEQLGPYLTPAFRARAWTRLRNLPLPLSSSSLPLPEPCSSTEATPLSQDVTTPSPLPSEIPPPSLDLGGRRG
Chain of Caspase-3 (Homo sapiens) (P42574 28-227 limits assumed): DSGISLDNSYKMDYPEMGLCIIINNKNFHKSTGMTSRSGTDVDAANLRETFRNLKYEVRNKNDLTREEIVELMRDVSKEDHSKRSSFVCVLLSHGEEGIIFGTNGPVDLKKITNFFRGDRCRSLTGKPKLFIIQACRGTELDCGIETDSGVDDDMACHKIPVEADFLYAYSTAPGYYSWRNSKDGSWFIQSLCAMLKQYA
Chain of Sentrin-specific protease 6 (Homo sapiens) (Q9GZR1 628-1112 limits assumed): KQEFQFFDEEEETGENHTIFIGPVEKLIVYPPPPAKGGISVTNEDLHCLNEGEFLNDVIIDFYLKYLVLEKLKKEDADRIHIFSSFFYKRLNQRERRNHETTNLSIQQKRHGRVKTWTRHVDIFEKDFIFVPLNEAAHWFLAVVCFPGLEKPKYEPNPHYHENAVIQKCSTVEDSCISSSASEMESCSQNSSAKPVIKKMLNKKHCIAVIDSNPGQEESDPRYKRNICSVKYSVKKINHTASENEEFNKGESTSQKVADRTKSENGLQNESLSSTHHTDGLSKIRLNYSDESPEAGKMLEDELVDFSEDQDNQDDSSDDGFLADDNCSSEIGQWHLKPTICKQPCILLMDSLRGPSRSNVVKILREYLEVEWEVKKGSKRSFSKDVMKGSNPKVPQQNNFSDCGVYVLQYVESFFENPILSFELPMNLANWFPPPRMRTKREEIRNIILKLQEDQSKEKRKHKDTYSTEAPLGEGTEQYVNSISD
Chain of Sentrin-specific protease 7 (Homo sapiens) (Q9BQF6 706-1050 limits assumed): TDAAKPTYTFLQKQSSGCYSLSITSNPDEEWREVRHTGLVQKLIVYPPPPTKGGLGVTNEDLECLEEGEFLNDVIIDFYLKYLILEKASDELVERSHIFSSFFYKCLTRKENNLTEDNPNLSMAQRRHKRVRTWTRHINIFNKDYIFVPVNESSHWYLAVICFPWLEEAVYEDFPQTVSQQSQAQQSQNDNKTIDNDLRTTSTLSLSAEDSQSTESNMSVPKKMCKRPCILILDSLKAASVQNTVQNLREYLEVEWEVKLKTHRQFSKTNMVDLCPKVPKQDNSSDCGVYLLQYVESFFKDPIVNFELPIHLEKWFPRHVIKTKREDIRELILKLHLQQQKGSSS
Chain of Sentrin-specific protease 8 (Homo sapiens) (Q96LD8 whole entry, looked up, the tested form may be a part): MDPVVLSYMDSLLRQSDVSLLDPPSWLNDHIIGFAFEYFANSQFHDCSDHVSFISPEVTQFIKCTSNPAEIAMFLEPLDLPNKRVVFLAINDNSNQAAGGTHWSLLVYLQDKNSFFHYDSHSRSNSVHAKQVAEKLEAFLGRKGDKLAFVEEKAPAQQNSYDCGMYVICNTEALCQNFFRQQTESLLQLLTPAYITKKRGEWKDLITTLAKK
Chain of Tumor necrosis factor receptor superfamily member 10B (Homo sapiens) (O14763 whole entry, looked up): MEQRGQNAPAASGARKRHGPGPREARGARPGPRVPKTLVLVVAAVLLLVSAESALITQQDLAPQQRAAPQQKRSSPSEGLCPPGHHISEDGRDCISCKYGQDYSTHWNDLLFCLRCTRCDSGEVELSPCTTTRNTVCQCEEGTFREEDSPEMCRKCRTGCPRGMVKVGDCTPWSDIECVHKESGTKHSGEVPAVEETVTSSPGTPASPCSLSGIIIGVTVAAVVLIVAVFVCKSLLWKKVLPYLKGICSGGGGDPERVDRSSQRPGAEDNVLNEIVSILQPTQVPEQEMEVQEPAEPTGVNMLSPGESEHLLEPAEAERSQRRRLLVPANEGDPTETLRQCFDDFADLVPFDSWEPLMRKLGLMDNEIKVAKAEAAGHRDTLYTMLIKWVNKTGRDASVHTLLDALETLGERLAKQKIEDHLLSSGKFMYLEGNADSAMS
Chain of Protein Mdm4 (Homo sapiens) + E3 ubiquitin-protein ligase Mdm2 (Homo sapiens) (O15151 whole entry, looked up): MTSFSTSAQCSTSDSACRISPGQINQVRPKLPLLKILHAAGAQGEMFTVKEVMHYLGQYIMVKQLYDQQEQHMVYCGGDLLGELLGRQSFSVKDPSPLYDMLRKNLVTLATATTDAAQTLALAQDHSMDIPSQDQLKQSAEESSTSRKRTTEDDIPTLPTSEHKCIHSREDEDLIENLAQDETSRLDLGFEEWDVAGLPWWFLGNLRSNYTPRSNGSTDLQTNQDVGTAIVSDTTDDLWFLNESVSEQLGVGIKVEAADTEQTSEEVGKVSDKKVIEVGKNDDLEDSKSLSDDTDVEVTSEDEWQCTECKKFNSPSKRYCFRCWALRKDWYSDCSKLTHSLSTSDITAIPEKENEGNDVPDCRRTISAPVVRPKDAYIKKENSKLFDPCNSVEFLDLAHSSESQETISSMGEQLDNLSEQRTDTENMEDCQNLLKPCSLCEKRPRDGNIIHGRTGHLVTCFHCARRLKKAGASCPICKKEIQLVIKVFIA
Chain of Protein Mdm4 (Homo sapiens) + E3 ubiquitin-protein ligase Mdm2 (Homo sapiens) (Q00987 whole entry, looked up): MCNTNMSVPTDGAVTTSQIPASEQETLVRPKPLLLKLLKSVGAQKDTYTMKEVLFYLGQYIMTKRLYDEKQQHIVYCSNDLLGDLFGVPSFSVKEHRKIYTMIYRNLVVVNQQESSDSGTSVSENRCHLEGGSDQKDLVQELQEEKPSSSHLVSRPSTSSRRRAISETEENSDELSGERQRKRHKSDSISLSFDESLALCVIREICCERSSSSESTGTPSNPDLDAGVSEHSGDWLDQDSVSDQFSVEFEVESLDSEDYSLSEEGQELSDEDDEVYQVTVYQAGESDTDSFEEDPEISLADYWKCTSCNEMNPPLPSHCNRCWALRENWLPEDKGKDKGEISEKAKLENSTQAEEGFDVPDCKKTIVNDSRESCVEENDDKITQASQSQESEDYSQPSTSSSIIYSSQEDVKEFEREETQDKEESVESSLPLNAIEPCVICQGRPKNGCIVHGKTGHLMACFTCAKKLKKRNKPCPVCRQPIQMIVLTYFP

The term inhibition denotes the drop in the measured response relative to a control, in per cent. The IC50 is the concentration at which inhibition is half-maximal. In the case of `CCCCCn1c(=O)c(C(=O)Nc2c(C)n(C)n(-c3ccccc3)c2=O)c(O)c2ccccc21`, the inhibition in assay [1] was 42.9% (active). For the same molecule, the activation (fluorescence interference) in assay [2] is -2.75% (inactive). The IC50 in assay [3] is > 100 µM (inactive).

On to `C[C@@H]1O[C@@H](O[C@H]2C[C@@H](O)[C@]3(CO)[C@H]4[C@H](O)C[C@]5(C)[C@@H](C6COC(=O)C6)CC[C@]5(O)[C@@H]4CC[C@]3(O)C2)[C@H](O)[C@H](O)[C@H]1O` (stereo partly drawn), for which the inhibition in [4] was 26.8% (active).

In the case of `Cc1cccc(-n2c(O)c(/C=C3/C(c4ccccc4)=Nc4ccccc43)c(=O)[nH]c2=O)c1`, in assay [4], the inhibition is 35.8% (active).

Consider `CCOC(=O)c1ccc(-[n+]2c(-c3ccccc3)cc(-c3ccccc3)cc2-c2ccccc2)cc1`, for which the inhibition in assay [4] was 23.6% (active).

`C/C(=N/O)c1ccc2ccc3ccccc3c2c1`: the inhibition in assay [5] was 64.6% (active); in assay [6], 61.5% (active); in assay [7] it was 79.5% (active); in [8], 19.2% (inactive); in assay [9], 30.7% (inactive).

As for `Cn1c(NN=O)nc2ccccc21`, the inhibition in assay [4] is 35.8% (active).

As for `COc1cc2c3c(c1OC)Oc1ccc(cc1)C[C@H]1c4c(cc(OC)c(OC)c4Oc4ccc(cc4)C[C@@H]3N(C)CC2)CCN1C`, the inhibition in assay [4] is 35.2% (active).

Consider `CNCC(O)c1cc(F)c(OCc2ccccc2)c(OCc2ccccc2)c1F` (stereo not drawn), for which, in assay [1], the inhibition was 12.9% (inactive). In addition, in assay [2], the activation (fluorescence interference) was 12.9% (inactive).

With `CCc1nc2ccccc2c(=O)n1-c1cccc(OC)c1`, the cytotoxicity in [10] is -11.4% (inactive).

As to `COc1cccc(-c2nc3ccc(N4CCN(C)CC4)cc3[nH]2)c1`, the cytotoxicity in assay [10] is 82.3% (active). For the same molecule, the inhibition in assay [5] is 74.8% (active); in assay [6] it was 67.2% (active); in [7], 88.2% (active); in assay [8] it was 87% (active); in assay [9], 25.4% (inactive). Also, the results for the activity in assay [11] and in assay [12] were 90.4% and 87.8%, respectively.

With `Clc1ccc(C(c2ccc(Cl)cc2)n2cc[n+](CC(OCc3ccc(Cl)cc3Cl)c3ccc(Cl)cc3Cl)c2)cc1` (stereo not drawn), in assay [4], the inhibition is 28.6% (active).

`Cc1cc2ccccn2c1C(C[N+](=O)[O-])c1c(F)cccc1Cl` (stereo not drawn): the results for the inhibition in assay [13], in assay [14] and in assay [4] were 6.25% (inactive), 33% (active) and 29.6% (active), respectively.

Regarding `COc1ccc(-n2nnnc2C(c2cccc3ccccc23)N2CCC(n3c(=O)[nH]c4ccccc43)CC2)cc1` (stereo not drawn), the inhibition in assay [15] is 14.7% (inactive).

As to `O=C(CSC1c2ccccc2-c2ccccc21)N/N=C/c1ccccc1O`, the inhibition in assay [4] is 27.7% (active); in assay [16], 79.8%; in assay [17], 66.1%; in assay [18] it was 64.9%; in assay [19] it was 74.1%.

For `COc1ccc(CNCCc2c(C)[nH]c3ccc(OC(F)(F)F)cc23)c(OC)c1`, the inhibition in assay [16] is 102%; in assay [17], 101%.

On to `Cc1[nH]c2ccc(OC(F)(F)F)cc2c1CCNCc1cccc([N+](=O)[O-])c1`, for which the inhibition in assay [16] and in [17] was 101% each time.
